Bioassay records (PubChem)
hcDAF-12 act: H. contortus DAF-12 nuclear receptor activators, primary screen, cell-based, luminescence, HEK293, lit1-tk-luc reporter; HEK293 hcDAF-12 lit1-tk-luc reporter; 0% DMSO, 100% Δ7-dafachronic acid; activation, % at 6.8 µM; 370,000 compounds, 1.4% hits; AID 652067, 2013;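 active means activation above the mean of all tested compounds plus 3 SD, cut at about 5.5% in these data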;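 further: 100% = response to 3 µM Δ7-dafachronic acid high control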
Wee1 stabilizer: Wee1 degradation inhibitors, primary screen, cell-based, HeLa, Wee1K328M-luciferase, luminescence | Wee1-like protein kinase (Homo sapiens), P30291 | HeLa Luc-Wee1K328M stability; 100% = proteasome inhibitor MG132 effect | reporter increase, % at 5 µM | 220,000 compounds, 1.2% hits | AID 1321, 2008;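 active means activation above the mean of all tested compounds plus 3 SD, set per screening run, cut at about 8.8% in these data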;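 further: cells exposed to compound for 20 h before luminescence read; 0% = DMSO alone and 100% = MG132 at 30 µM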
Target sequence (P30291 whole entry K328M): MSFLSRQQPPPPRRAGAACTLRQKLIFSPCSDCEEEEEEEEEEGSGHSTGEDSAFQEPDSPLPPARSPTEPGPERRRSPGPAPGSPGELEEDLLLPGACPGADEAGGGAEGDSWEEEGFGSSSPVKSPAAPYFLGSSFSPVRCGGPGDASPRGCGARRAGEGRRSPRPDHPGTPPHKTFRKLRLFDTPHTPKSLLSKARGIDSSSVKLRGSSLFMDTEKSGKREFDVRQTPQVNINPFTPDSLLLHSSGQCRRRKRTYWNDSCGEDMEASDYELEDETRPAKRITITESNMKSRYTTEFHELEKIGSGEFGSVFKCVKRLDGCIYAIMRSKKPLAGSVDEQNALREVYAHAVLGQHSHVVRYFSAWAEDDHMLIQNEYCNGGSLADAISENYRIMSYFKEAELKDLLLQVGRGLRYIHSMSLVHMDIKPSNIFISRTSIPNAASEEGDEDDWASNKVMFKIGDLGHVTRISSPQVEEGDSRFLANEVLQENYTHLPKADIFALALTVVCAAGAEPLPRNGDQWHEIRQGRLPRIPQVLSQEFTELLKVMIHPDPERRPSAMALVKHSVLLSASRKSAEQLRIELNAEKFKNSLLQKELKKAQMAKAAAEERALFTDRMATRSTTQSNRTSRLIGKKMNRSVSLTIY
DAX1 inh-1: DAX1 (NR0B1) inhibitors on StAR promoter, primary screen, cell-based, luminescence, SF-1 (NR5A1), full-length DAX-1; HEK293T StAR-luciferase reporter, SF-1/DAX-1 repression relief; AID 652010, 2013; 370,000 compounds, 1.1% hits; inhibition, % at 6.8 µM;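 active means inhibition above the mean over all tested compounds plus 3 SD, cut at about 3.6% in these data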;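 further: 0% = DAX-1 cells with DMSO and 100% = cells lacking DAX-1 with DMSO; higher inhibition means more luminescence from relief of DAX-1 repression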
DAX1 inh-2: DAX1 (NR0B1) inhibitors, primary screen, cell-based, HEK293, Gal4-DAX1, luciferase luminescence; inhibition, % at 6.75 µM; 340,000 compounds, 0.99% hits; Nuclear receptor subfamily 0 group B member 1 (Homo sapiens), P51843; HEK293 Gal4-DAX1 luciferase reporter;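 active means inhibition above the mean over all tested compounds plus 3 SD, cut at about 4.2% in these data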;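 further: 0% = DAX1-transfected cells with DMSO and 100% = empty-vector control cells with DMSO; inhibition shows as a rise in luminescence from relieved DAX1 repression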
ssDAF12 agonist: S. stercoralis DAF-12 nuclear receptor activators, primary screen, cell-based, luminescence, HEK293, GRIP1 co-expression, lit1-tk-luc. Nuclear hormone receptor DAF-12 (Strongyloides stercoralis). HEK293 ssDAF-12/GRIP1 lit1-tk-luc reporter; % of 3 µM dafachronic acid response. activation, % at 6.8 µM. 370,000 compounds, 1% hits;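 active means activation above the mean over all tested compounds plus 3 SD, cut at about 0.9% in these data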;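 further: 0% = DMSO-only wells and 100% = 3 µM delta7-dafachronic acid wells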
hgDAF-12 ag: H. glycines DAF-12 receptor agonists, primary screen, cell-based, luminescence, HEK293, GAL4 fusion, UAS-luciferase | HEK293 GAL4-hgDAF12 UAS-luciferase reporter, agonist luminescence; normalized to butyrate control | activation, % at 6.8 µM | 370,000 compounds, 1.8% hits | AID 687014, 2013;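 active means activation above a cutoff set at the mean of all screened compounds plus 3 SD, cut at about 10% in these data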;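 further: 0% = DMSO wells and 100% = sodium butyrate wells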
* hit, by the source's call. Shown are actives, neighbours in structure and some others; about 4.6% of the full set was active somewhere.

What do the screens show for `COCCOc1ccc(C(F)(F)F)cc1NC(=O)CN1C(=O)NC(C)(c2ccc3c(c2)OCO3)C1=O` (centres undefined)?
hcDAF-12 act: -2; DAX1 inh-1: -1; DAX1 inh-2: 7.6*; ssDAF12 agonist: -1; hgDAF-12 ag: -4

How did Cc1ccc2nc(NC(=O)c3ccc(Cl)s3)sc2c1 do in these assays?
hcDAF-12 act: 3; Wee1 stabilizer: 3; DAX1 inh-1: 4.0*; DAX1 inh-2: 9.8*; ssDAF12 agonist: 0; hgDAF-12 ag: 8

How did CCOC(=O)C(=CNc1ccc(Oc2cccnc2)nc1)C(=O)OCC do in these assays?
hcDAF-12 act: 0; Wee1 stabilizer: 9.9*; DAX1 inh-1: -1; DAX1 inh-2: -1; ssDAF12 agonist: -1; hgDAF-12 ag: -1

What do the screens show for `C[C@@H]1CN([C@H](C)CO)C(=O)c2cc(C3=CCCCC3)cnc2O[C@@H]1CN(C)Cc1ccccc1C(=O)O`?
hcDAF-12 act: 0; DAX1 inh-1: 1; DAX1 inh-2: 2; ssDAF12 agonist: -1; hgDAF-12 ag: -1

What do the screens show for `Cc1ccc(C)c(NC(=S)NCCCN2CCOCC2)c1`?
hcDAF-12 act: -1; Wee1 stabilizer: 7; DAX1 inh-1: 1; DAX1 inh-2: 0; ssDAF12 agonist: 0.9*; hgDAF-12 ag: 3

How did Cc1ccc(-c2csc(N/N=C/c3ccco3)n2)c(C)c1 do in these assays?
hcDAF-12 act: -4; Wee1 stabilizer: 9.6*; DAX1 inh-1: -1; DAX1 inh-2: -2; ssDAF12 agonist: -2; hgDAF-12 ag: 0

Results for COc1cc(-c2cc3nc(NCc4cccc(Cl)c4)ccn3n2)cc(OC)c1OC ?
hcDAF-12 act: -4; DAX1 inh-1: -3; ssDAF12 agonist: -2; hgDAF-12 ag: -9

How did O=C(O)Cn1nc(-c2ccccc2)cc1-c1ccccc1 do in these assays?
hcDAF-12 act: 3; DAX1 inh-1: 0; DAX1 inh-2: 3; ssDAF12 agonist: -1; hgDAF-12 ag: 2

What do the screens show for `CSc1ccc(CN2CCC(C)(Oc3cccc(F)c3)C2)cc1` (centres undefined)?
hcDAF-12 act: -1; DAX1 inh-1: -1; ssDAF12 agonist: 0; hgDAF-12 ag: 0

How did Cn1c(C(=O)NCCCN2CCOCC2)cc2c(=O)n(C)c3ccccc3c21 do in these assays?
hcDAF-12 act: -1; Wee1 stabilizer: -1; DAX1 inh-1: 1; DAX1 inh-2: 2; ssDAF12 agonist: -1; hgDAF-12 ag: -2

Results for Cc1nn(-c2ccccc2)c2sc(C(=O)N3CCOCC3)cc12 ?
hcDAF-12 act: 6.5*; Wee1 stabilizer: 3; DAX1 inh-1: 2; DAX1 inh-2: 2; ssDAF12 agonist: 1.3*; hgDAF-12 ag: 9

What do the screens show for `Cc1ccc2[nH]c(C(=O)O)c(NC(=O)[C@@H]3C[C@@H]3c3ccccc3)c2c1`?
hcDAF-12 act: 3; Wee1 stabilizer: -1; DAX1 inh-1: 0; DAX1 inh-2: 1; ssDAF12 agonist: 2.5*; hgDAF-12 ag: 2

Results for C[N+]1(C)CC2=Cc3ccccc3CC2C1 (centres undefined) ?
hcDAF-12 act: -1; Wee1 stabilizer: -1; DAX1 inh-1: 0; DAX1 inh-2: 4.8*; ssDAF12 agonist: -2; hgDAF-12 ag: -1

Results for CC1CCCN(c2ccc(C(=O)NCC3CCCO3)cn2)C1 (centres undefined) ?
hcDAF-12 act: 2; Wee1 stabilizer: 9.6*; DAX1 inh-1: 1; DAX1 inh-2: 1; ssDAF12 agonist: -1; hgDAF-12 ag: 9

Results for CCOC(=O)N1Cc2cc3ccccc3nc2C1 ?
hcDAF-12 act: 4; DAX1 inh-1: 2; DAX1 inh-2: 3; ssDAF12 agonist: 0.9*; hgDAF-12 ag: 9

Results for CCCSc1nnc(CSc2ncccn2)n1C ?
hcDAF-12 act: 5.9*; Wee1 stabilizer: 0; DAX1 inh-1: 0; DAX1 inh-2: 0; ssDAF12 agonist: -1; hgDAF-12 ag: 7

What do the screens show for `COC(=O)[C@@]1(Cc2ccccc2)[C@H]2C(=O)N(C)C(=O)[C@H]2[C@H]2CN=C(SCc3ccc(Cl)cc3)N21`?
hcDAF-12 act: -2; DAX1 inh-1: -1; DAX1 inh-2: -1; ssDAF12 agonist: -1; hgDAF-12 ag: -3

What do the screens show for `O=C(CN1C(=O)c2cccc3cccc1c23)Nc1ccc2c(c1)OCO2`?
hcDAF-12 act: -1; Wee1 stabilizer: 3; DAX1 inh-1: -1; DAX1 inh-2: 4.4*; ssDAF12 agonist: -2; hgDAF-12 ag: 3

How did CCOC(=O)c1sc(-c2ccc(OC)cc2)cc1N do in these assays?
hcDAF-12 act: 4; Wee1 stabilizer: 11*; DAX1 inh-1: 2; DAX1 inh-2: 3; ssDAF12 agonist: 0; hgDAF-12 ag: 12*

How did CCc1ccc(NC(=O)COc2coc(CN3CCN(c4ccccc4)CC3)cc2=O)cc1 do in these assays?
hcDAF-12 act: 1; DAX1 inh-1: 1; DAX1 inh-2: 0; ssDAF12 agonist: -1; hgDAF-12 ag: 0

Results for Cc1ccc(NC(=O)CSc2ccccc2NC(=O)c2ccccc2)cc1Cl ?
hcDAF-12 act: 5.6*; Wee1 stabilizer: -1; DAX1 inh-1: 0; DAX1 inh-2: 0; ssDAF12 agonist: 0; hgDAF-12 ag: 8

What do the screens show for `Cc1ccc(C(=O)Nc2cnc3ccccn3c2=O)cc1`?
hcDAF-12 act: 2; Wee1 stabilizer: 3; DAX1 inh-1: 4.0*; DAX1 inh-2: 1; ssDAF12 agonist: -1; hgDAF-12 ag: 8

What do the screens show for `Cc1ccccc1C(=O)NC1CCCCN(Cc2cccc(Cl)c2)C1=O` (centres undefined)?
hcDAF-12 act: -3; DAX1 inh-1: -1; ssDAF12 agonist: 1.0*; hgDAF-12 ag: 2

Results for O=c1c2cc(Cl)ccc2nc(-c2ccc(Cl)c(Cl)c2)n1O ?
hcDAF-12 act: 4; Wee1 stabilizer: -3; DAX1 inh-1: 0; DAX1 inh-2: 4.5*; ssDAF12 agonist: 0; hgDAF-12 ag: 0

Results for Cc1ccc(CN2CCCCC(NC(=O)c3ccc4ccccc4c3)C2=O)cc1 (centres undefined) ?
hcDAF-12 act: -1; DAX1 inh-1: -1; ssDAF12 agonist: -1; hgDAF-12 ag: 5

How did O=C(/C=C/c1ccccc1)Nc1cccc(C(=O)NC2CC2)c1 do in these assays?
hcDAF-12 act: 1; DAX1 inh-1: 3.8*; DAX1 inh-2: 1; ssDAF12 agonist: 0; hgDAF-12 ag: 9
